Measured values reported in PubChem BioAssay (NCI).
Compounds without any hit were thinned out: in the full panel of roughly 83,000, 20% have a hit.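 How to read the values: 0–100, growth inhibition (40 = 60% inhibited); 0, no net growth; -100 to 0, cell death (-40 = 40% of starting cells died; -100 = all dead).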 A number with no mark means an inactive call. Calls of active or inactive are those of the source.

These molecules were tested on NCI-H322M lung (assay: NCI-60 one-dose screen, 48 h (100 = growth as untreated, 0 = no growth, -100 = all killed)). Conditions: 10 µM unless noted.
Procedure: Growth inhibition of the NCI-H322M human Non-Small Cell Lung tumor cell line is measured as a screen for anti-cancer activity. Cells are grown in 96 well plates and exposed to the test compound for 48 hours. Compounds are tested at a single concentration, which is 10^-5 M for most compounds. The reported endpoint is percent growth (GI% or GIPRCNT), where numbers from 0 - 100% represent growth inhibition, and numbers from -100% - 0 represent cell death. For example, a value of 40 represents 60% growth inhibition. A value of 0 means no net growth occurred over the course of the experiment. A value of -40 indicates 40% of cells at the beginning of the experiment died by the end of the experiment. A value of -100 means all cells are dead at the end of the experiment.
NCI-60 Human Tumor Cell Lines Screen was performed using the standard one-dose NCI protocol, which is described in more detail at https://dtp.cancer.gov/discovery_development/nci-60/default.htm.
Compounds with GIPRCNT values below 10 were considered active. Activity score was based on GIPRCNT using the following formula: […]
Score is 0 for GIPRCNT values of 100 or above, 50 for GIPRCNT values of 0, and 100 for GIPRCNT values of -100.

| Structure (SMILES) | growth |
| --- | --- |
| OCCCCCNC1CCCCC1 | 99% |
| [Cl][Hg][n]1c(-c2ccco2)nc2ccccc21 | 98.8% |
| O=C1NC(=O)C(=Cc2cccn2CCCCCn2c3ccccc3c(=O)c3ccccc32)C(=O)N1 | 98.3% |
| CC1CN1CCCCN1CC1C (stereo not given) | 101% |
| O=C([O][Hg][CH2]C1OCCOC1[CH2][Hg][O]C(=O)c1ccccc1)c1ccccc1 (stereo not given) | 116% |
| CN1C(=O)C(=Cc2cn(CCCCCCn3c4ccccc4c(=O)c4ccccc43)c3ccccc23)C(=O)N(C)C1=O | 99.4% |
| CN(C)C(=O)Oc1ccc(Br)cc1 | 86.1% |
| NC(=Nc1ccccc1)N[N+](=O)[O-] | 109% |
| CC(=O)[C@H]1CC[C@H]2[C@@H]3CC[C@H]4C[C@H](N)CC[C@]4(C)[C@H]3CC[C@]12C | 107% |
| COC(=O)[C@@H](C)C[C@H](Cc1ccccc1)NC(=O)c1nc([C@@H](C[C@H](C(C)C)N(C)C(=O)[C@@H](NC(=O)[C@H]2CC(=O)CCN2C)C(C)C)OC(C)=O)sc1C(C)C | 30.1% |
| C1CCC2(CC1)OOCNCOO2 | 97.4% |
| O[C@H](CN1CC1)[C@@H](O)CN1CC1 | 103% |
| COc1ccc(N(CC(=O)NCCC[Te]c2ccccc2)C(=O)CNC(=O)OC(C)(C)C)cc1 | -6.97% (active) |
| COc1ccc(N(CC(=O)NCCC[Te]c2ccccc2)C(=O)CCSC2=C(C)C(=O)c3ccccc3C2=O)cc1 | 2.85% (active) |
| CCCCN1CCCC[C@@H]1C(=O)N[C@H](C(=O)N(C)[C@H](CCc1nc(C(=O)N[C@@H](Cc2ccccc2)C[C@H](C)C(=O)OC)cs1)C(C)C)[C@@H](C)CC | 71.1% |
| O=C1C2C(C(=O)[N]1[Hg][c]1cccs1)C1(Cl)C(Cl)=C(Cl)C2(Cl)C1(Cl)Cl (stereo not given) | 78.3% |
| CN(C)C(=O)Oc1ccccc1-c1ccccc1 | 111% |
| O=C(CN1CCN(C(=O)c2ccco2)CC1)Nc1ccc(Cl)cc1C(=O)c1ccccc1Cl | 98.2% |
| COc1ccc(/C=C\c2cc(OC)c(OC)c(OC)c2)cc1OCC(=O)Nc1nc2ccc(F)cc2s1 | 70.8% |
| CC[C@H](C)[C@H](NC(=O)[C@H]1CCCCN1C)C(=O)N(C)[C@H](C[C@@H](OC(C)=O)c1nc(C(=O)N[C@@H](Cc2ccccc2)C[C@H](C)C(=O)OC)cs1)C(C)C | 49.3% |

| Structure (SMILES) | growth |
| --- | --- |
| C=C1C(=O)O[C@H]2[C@H]1CC/C(COC(=O)C(=O)c1cn(Cc3ccccc3)c3ccccc13)=C\CC[C@@]1(C)O[C@@H]21 | -25.6% (active) |
| OCCNC(Cc1ccccc1)c1ccc2c(c1)OCO2 (stereo not given) | 98.4% |
| O=C1C(Cl)=C(N2CCOCC2)C(=O)c2ccccc21 | 122% |
| CCC(CC)CC1(C)CC2(C)CCOC2OO1 (stereo not given) | 109% |
| C/C=C(\C)C(=O)O[C@@H]1C(O)[C@H]2OC(COC(=O)CCC(=O)CCCCCC[C@H](CCCCC)O[C@@H]3OC(C)[C@H](OC(C)=O)C(O)[C@H]3O2)[C@H]1OC(=O)/C=C/c1ccccc1 (stereo not given in full) | 27% |
| ClC1=C(Cl)C(Cl)(C2(Cl)C(Cl)=C(Cl)C(Cl)=C2Cl)C(Cl)=C1Cl | 98.3% |
| CC[C@H](C)[C@@H]1OC(=O)C(C)(C)[C@H](O)[C@H](Cc2ccccc2)OC(=O)[C@H](C(C)C)OC(=O)[C@@H](NC(=O)c2cccc(NC=O)c2O)[C@@H](C)OC1=O | 78.9% |
| O=C1C=C2C(=CCOC2O)O1 (stereo not given) | 101% |
| CCCCCCCCCCCCCCCCCC1OC[C@H](COC(=O)O[C@@H](C(=O)O[C@H]2C[C@@]3(O)[C@@H](OC(=O)c4ccccc4)[C@@H]4[C@]5(OC(C)=O)CO[C@@H]5C[C@H](O)[C@@]4(C)C(=O)[C@H](OC(C)=O)C(=C2C)C3(C)C)[C@@H](NC(=O)c2ccccc2)c2ccccc2)O1 (stereo not given in full) | 47.4% |
| CC(=O)O[C@H]1C(=O)[C@@]2(C)[C@H]([C@H](OC(=O)c3ccccc3)[C@]3(O)C[C@H](OC(=O)[C@H](OC(=O)OC[C@@H]4COC(C)(C)O4)[C@@H](NC(=O)c4ccccc4)c4ccccc4)C(C)=C1C3(C)C)[C@]1(OC(C)=O)CO[C@@H]1C[C@@H]2O | 14.4% |
| CCc1ccccc1[C@@H]1C[C@]2(C)CCO[C@@H]2OO1 | 105% |
| C#Cc1ccc2c(c1)C(c1ccccc1F)=NCC(=O)N2C | 69.6% |
| O=C(N/N=C\c1ccc(N(CCCl)CCCl)cc1)c1cccc([N+](=O)[O-])c1 | 121% |
| Nc1ccc2c(c1)Cc1cc(Br)ccc1-2 | 105% |
| CC[C@@H]1[C@@H](C)O[C@@](O)([C@@H](C)[C@H](O)[C@H](C)[C@H]2OC(=O)/C=C/C=C/[C@H](C)[C@@H]([C@@H](C)[C@@H](O)[C@H](C)[C@@]3(O)C[C@@H](O[C@H]4C[C@@H](O)[C@H](O)C(C)O4)[C@H](CC)[C@@H](C)O3)OC(=O)/C=C/C=C/[C@@H]2C)C[C@H]1O[C@@H]1C[C@@H](O)[C@H](O)C(C)O1 (stereo not given in full) | -96.6% (active) |
| N#CC1(c2ccccc2)CCN(Cc2ccccc2)CC1 | 144% |
| COC1=CC(=O)O[C@@H](/C=C/c2ccc3c(c2)OCO3)C1 | 97.5% |
| CC(C)=CCC[C@H](C(=O)O)[C@@H]1CC[C@]2(C)C3=C(CC[C@@]12C)[C@@]1(C)CC[C@H](O)C(C)(C)[C@@H]1CC3 | 84.2% |
| O=C(O)c1c(Cl)n(Cc2ccc(O)cc2)c2ccc(O)cc12 | 96.3% |
| COc1ccc2nc(NC(=O)COc3cc(/C=C\c4cc(OC)c(OC)c(OC)c4)ccc3OC)sc2c1 | 25.3% |
